Compounds with a hit are over-represented: about 19% of the library has one in this group of screens.
TDP1 cell noCPT – qHTS for Inhibitors of human tyrosyl-DNA phosphodiesterase 1 (TDP1): qHTS in cells in absence of CPT | DT40 Tdp1-/- hTDP1 cells, no CPT, ATP luminescence, 48 h | Potency, µM (titrated, usually from 46.2 µM), for the others: top-dose activity change, negative = growth inhibition, hits mostly inhibitors | 420,000 compounds, 15% hits; note: potency is the fitted concentration of half-maximal effect; nearly all actives have a fitted effect of over 55% in size
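DT40 Tdp1-/-;hTDP1 cells, no CPT (DMSO vehicle only), 400 cells/well; compounds pin-transferred; ≥48 hr, 37 °C; CellTiter-Glo 30 min RT dark, luminescence read.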
DT40 TDP1 CPT – DT40-hTDP1 cell growth loss with CPT; chicken DT40 Tdp1-/-;hTDP1 cells + 20 nM CPT, ATP luminescence, 48 h; Potency, µM (series often up to 46.2 µM), for the others: at the highest dose activity change, negative = growth inhibition, usual class: inhibitors; 420,000 compounds, 12% hits; note: potency is the fitted concentration of half-maximal effect; nearly all actives have a fitted effect of over 55% in size
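Cell growth measured by CellTiter-Glo luminescence after a minimum 48 h, 37 C compound exposure with 20 nM CPT in Tdp1-knockout DT40 cells stably expressing hTDP1, seeded 400/well; qHTS titration format.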
IL-1B inflam inh – inhibitors of inflammasome signaling (IL-1 beta secretion) | THP-1 LPS/ATP IL-1B secretion, AlphaLISA, 16 h; active compounds read low | activity change, % at 57.5 µM | 360,000 compounds, 4.7% hits; in the data active = activity change below about -50%; inconclusive = mostly about -30% to -49%
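Secreted IL-1B measured by AlphaLISA bead assay after 16 h compound exposure of THP-1 cells; compounds (final up to 57.5 uM) added 1 h before LPS (250 ng/mL) and ATP (1.25 mM) stimulation; lower signal means less secretion.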
HT1080-NT tox – kills 2HG-producing HT-1080-NT fibrosarcoma cells; HT-1080-NT fibrosarcoma viability, CellTiter-Glo ATP luminescence, 48 h; Potency, µM (doses to about 46.1 µM), inactives show at the highest dose activity, negative = less viability, actives largely listed as cytotoxic; 360,000 compounds, 1.6% hits;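 note: NT is the 2HG producing partner of a matched IDH1 knockdown line; potency is the fitted concentration of half-maximal effect; 0% = DMSO-treated cells and -100% = media-only wells without cells; nearly all actives have a fitted effect of over 55% in size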
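Fibrosarcoma NT cells, 750 per well in 5% FBS RPMI, were exposed to compound for 48 hours. Viability: CellTiter-Glo luminescence.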
HT1080 IDH1KD tx – kills HT-1080 cells with IDH1 knockdown. HT-1080 IDH1 knockdown viability, ATP luminescence, 48 h. Potency, µM (top dose mostly 46.1 µM), for inactives: at the highest dose activity, negative = toxicity, actives largely listed as cytotoxic. 360,000 compounds, 2% hits;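 note: potency is the fitted concentration of half-maximal effect; 0% = DMSO wells and -100% = cell-free medium wells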
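Knockdown cells (IDH1KD HT-1080) received compounds 2 h after plating at 750 cells/well and were kept 48 h at 37 °C in 5% FBS RPMI. A CellTiter-Glo luminescence read gave % activity for curve fitting.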
The depositor's hits bear a star; ? = inconclusive; nt = no result shown; [ ] = remark or other dose. Unless noted, calls come from the whole dose curve; as a rule, active = well fitted curve in the direction sought with a large enough effect; inconclusive = small, poorly fitted or top-dose-only effect, or another doubt; inactive = no such curve, though single readings can be large; an effect the other way counts as inactive or inconclusive. Unless noted, % is set by controls: 0 for no effect and ±100 for the full control effect.

SMILES	TDP1 cell noCPT	DT40 TDP1 CPT	IL-1B inflam inh	HT1080-NT tox	HT1080 IDH1KD tx
Cc1ccc(C2C(C#N)=C(N)Oc3n[nH]c(-c4ccccc4)c32)o1 (stereo unspecified)	23µM*	13µM*	4	-6%	0%
CC(C)N(C(=O)[C@H]1C[C@H](CC(=O)NCc2cccc(C(F)(F)F)c2)C(=O)N2CCc3c([nH]c4cc(-c5ccco5)ccc34)[C@]12C)C(C)C	?	?	-67*	-27%	?
C=C(C)Cn1cnc2cc(C)c(C)cc21	-1%	-1%	-4	0%	-5%
CN(C)Cc1c(O)c(Cl)cc2c3c(c(=O)oc12)CCCC3	15µM*	?	21	0%	1%
Cc1ccc(NC(=S)N=Nc2c(O)[nH]c3ccccc23)cc1	7.3µM*	6.5µM*	0	?	?
CC(C)CNc1nnnc2c1sc1nc(N3CCOCC3)c3c(c12)CC(C)(C)SC3	?	29µM*	-4	-1%	-1%
COCOCCn1cc(CN2CCS(=O)(=O)N(Cc3ccc(-c4ccc(C)cc4)cc3)C(CC(C)C)C2=O)nn1 (stereo unspecified)	?	-64%	-21	-20%	-6%
COc1ccc(NC(=O)CC2C(=O)N(c3ccccc3)C(=O)N2CCc2cccs2)cc1 (stereo unspecified)	1%	-21%	-29	-5%	1%
CC(NC(=O)c1ccc2ccccc2n1)c1ccccc1 (stereo unspecified)	?	?	-25	11%	4%
O=C(CN1C(=O)/C(=C/c2cccc(Cl)c2)SC1=S)NC1C=CS(=O)(=O)C1 (stereo unspecified)	16µM*	?	-63*	-11%	0%
CCCCNC(=O)C1C(c2ccc(OC)cc2)=Nc2ccccc2N1C(=O)c1ccncc1 (stereo unspecified)	21µM*	23µM*	-8	6%	0%
COc1cccc(CNC(=O)CCC2CCCN(C(=O)C3=CC(=O)CC(C)(C)O3)C2)c1 (stereo unspecified)	?	14%	1	-2%	-4%
Cc1cccc(-c2ccc(O)cc2CN2CCN(c3ncc(Cc4ccccc4)cn3)CC2)c1	21µM*	?	-7	?	?
Cc1ccc(-c2n[nH]c(=O)c3ccccc23)cc1S(=O)(=O)NCC1CCCO1 (stereo unspecified)	?	?	23	-12%	-17%
COc1cccc(-c2nnc3sc(-c4ccco4)nn23)c1	-16%	-8%	?	5%	1%
Cc1cccc(N2CCN(C(=O)Cn3cnc4c3c(=O)n(C)c(=O)n4C)CC2)c1C	18µM*	23µM*	34	-10%	-7%
CCOC(=O)c1ccccc1NC(=O)Cn1c(-c2nonc2N)nc2ccccc21	0.92µM*	0.82µM*	37	?	0.92µM*
NC(=O)C(OC(=O)CNC(=O)C1CCCCC1)c1ccccc1 (stereo unspecified)	-22%	-29%	nt	nt	nt
CCOc1cc(CN2CCCC(C(=O)c3cccc(C(F)(F)F)c3)C2)ccc1O (stereo unspecified)	26µM*	?	-3	-10%	-10%
Cc1ccccc1CC1(C)C(=O)Nc2ccc(S(=O)(=O)NC3CCCCC3)cc21 (stereo unspecified)	21µM*	?	63	1%	0%
COC(=O)N1C/C=C\C(c2ccc(OC)cc2)N(Cc2ccc(F)cc2)C(=O)C1 (stereo unspecified)	-8%	-19%	-6	-2%	-1%
CCOc1cc(C(=O)Nc2ccc(N3CCN(C(C)=O)CC3)cc2)cc(OCC)c1OCC	-2%	-7%	14	9%	11%
Cc1ccc(NC(=O)c2ccc(S(=O)(=O)N3CCCC3)cc2)nc1	-10%	5%	16	8%	1%
CC(C)c1ccc(CNc2ccc3c(c2)ncn3C)cc1	?	23µM*	0	-4%	-11%
CCOC(=O)c1c(C)oc2c1c(C=NCCC(=O)O)c(O)c1ccccc12	-21%	-1%	0	-29%	?
SMILES	TDP1 cell noCPT	DT40 TDP1 CPT	IL-1B inflam inh	HT1080-NT tox	HT1080 IDH1KD tx
CCOC(=O)C(C#N)=CN1CCNc2ccccc21	-6%	-14%	-21	7%	6%
Cc1cccc(NC(=S)NC(C)C(c2cccs2)N2CCN(C)CC2)c1C (stereo unspecified)	-2%	-19%	-2	-14%	-1%
COc1ccc(CCC2CCNCC2)cc1	18µM*	?	-8	7%	4%
COc1ccc(OC)c(C(=O)NC(CC(N)=O)c2ccc(NC(C)C)c([N+](=O)[O-])c2)c1 (stereo unspecified)	-15%	-27%	-5	8%	5%
Cc1cccc(C)c1NC(=O)CN(Cc1ccc(Br)cc1)S(=O)(=O)c1ccccc1	15µM*	?	nt	nt	nt
Cc1cccc(OCC(=O)Nc2c(C(=O)N3CCN(c4ccccc4)CC3)oc3ccccc23)c1	23µM*	?	nt	nt	nt
COc1ccc(C2=Nc3ccccc3N(C(=O)c3cccnc3)C2C(=O)NC(C)(C)C)cc1 (stereo unspecified)	-7%	9%	19	3%	-2%
CCOC(=O)c1c(C)[nH]c(C(=O)N/N=C/c2ccc(Br)cc2)c1C	0.023µM*	1.2µM*	14	0.15µM*	0.092µM*
COC(=O)c1ccc(-c2nc(CN3CCN(Cc4cccc(C)c4)CC3)c(C)o2)cc1	23µM*	?	7	8%	12%
O=C1c2oc3ccccc3c(=O)c2C(c2cccc(Br)c2)N1c1ccccn1 (stereo unspecified)	16µM*	?	nt	nt	nt
CC1(C(=O)NS(=O)(=O)c2ccc(C#N)cc2)CCN1C(=O)C1(c2ccc(Cl)cc2)CCC1 (stereo unspecified)	-30%	18µM*	26	0%	0%
COc1cccc(C(C(=O)NC2CCCC2)N2CCN(c3ncccc3C#N)CC2)c1OC (stereo unspecified)	16µM*	?	-12	7%	-1%
Cc1cccc(N2CCN(C(=O)C3CCN(C(=O)c4cc5sccc5n4C)CC3)CC2)c1C	8.2µM*	12µM*	nt	nt	nt
O=C(NCCC(=O)N1CCc2ccccc21)c1ccco1	-9%	-1%	-11	18%	10%
O=C(Cn1c2ccccc2c2nc3n(c(=O)c21)CCS3)Nc1ccccc1	?	21µM*	-9	0%	-2%
Cc1ccc(C)c(NC(=O)CCc2c(C)n(C)c3cc(-c4ccccc4C)nn3c2=O)c1	15µM*	21µM*	nt	nt	nt
CC1CCCN(c2ccc(C(=O)NCc3ccc4c(c3)OCO4)cc2[N+](=O)[O-])C1 (stereo unspecified)	?	?	0	7%	4%
Cn1c(=O)cc(OCCCC(=O)NCc2ccccn2)c2ccccc21	0%	-13%	12	-3%	-10%

Bioassay records deposited in PubChem BioAssay by National Center for Advancing Translational Sciences (NCATS).
